Laboratory results published in the supplement of paper PMC4466140.

What was measured:
Experiment in all cases: SPOT peptide array binding signal intensity (averaged, normalized) (arbitrary units (background-subtracted, floor 0; scale differs between SH3 domains)); higher = stronger binding of the SH3 domain to the peptide
SpBzz1-D2 = target: SpBzz1-D2
How it was run: (§1)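 Binding signal is given in arbitrary units that differ between domains and is the normalized, background-subtracted spot intensity averaged across replicates. Each GST-SH3 fusion from one of four yeast species was made in E. coli BL21(DE3), purified on glutathione Sepharose and incubated at 10 μg/ml overnight at 4°C on cellulose-bound synthetic 15-mer peptides in which cysteines were replaced by serines. Detection used anti-GST antibody, an HRP anti-mouse secondary and luminol, followed by imaging and Genespotter quantification.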

SpCyk3 = target: SpCyk3
How it was run: as §1

SpHof1 = target: SpHof1
How it was run: as §1

SpHof1-2 = target: SpHof1-2
How it was run: as §1

SpHof1-3 = target: SpHof1-3
How it was run: as §1

SpHse1 = target: SpHse1
How it was run: as §1

SpLsb1 = target: SpLsb1
How it was run: as §1

SpLsb4 = target: SpLsb4
How it was run: as §1

SpMyo1 = target: SpMyo1
How it was run: as §1

SpNbp2 = target: SpNbp2
How it was run: as §1

SpPex13 = target: SpPex13
How it was run: as §1

SpRvs167 = target: SpRvs167
How it was run: as §1

SpSla1-D1-D2 = target: SpSla1-D1-D2
How it was run: as §1

SpSla1-D3 = target: SpSla1-D3
How it was run: as §1

AgAbp1 = target: AgAbp1
How it was run: as §1

AgBbc1 = target: AgBbc1
How it was run: as §1

AgBem1-D1 = target: AgBem1-D1
How it was run: as §1

AgBzz1-D1 = target: AgBzz1-D1
How it was run: as §1

AgBzz1-D2 = target: AgBzz1-D2
How it was run: as §1

AgCyk3 = target: AgCyk3
How it was run: as §1

AgFus1 = target: AgFus1
How it was run: as §1

AgHof1 = target: AgHof1
How it was run: as §1

AgHse1 = target: AgHse1
How it was run: as §1

AgLsb1 = target: AgLsb1
How it was run: as §1

AgLsb4 = target: AgLsb4
How it was run: as §1

AgMyo5 = target: AgMyo5
How it was run: as §1

AgNbp2 = target: AgNbp2
How it was run: as §1

AgRvs167 = target: AgRvs167
How it was run: as §1

AgSho1 = target: AgSho1
How it was run: as §1

AgSla1-D1-D2 = target: AgSla1-D1-D2
How it was run: as §1

AgSla1-D3 = target: AgSla1-D3
How it was run: as §1

CaAbp1-D1 = target: CaAbp1-D1
How it was run: as §1

CaAbp1-D2 = target: CaAbp1-D2
How it was run: as §1

CaBbc1 = target: CaBbc1
How it was run: as §1

CaBem1-D1 = target: CaBem1-D1
How it was run: as §1

CaBzz1-D1 = target: CaBzz1-D1
How it was run: as §1

CaBzz1-D2 = target: CaBzz1-D2
How it was run: as §1

CaCyk3 = target: CaCyk3
How it was run: as §1

CaFus1 = target: CaFus1
How it was run: as §1

CaHof1 = target: CaHof1
How it was run: as §1

CaHse1 = target: CaHse1
How it was run: as §1

CaLsb1 = target: CaLsb1
How it was run: as §1

CaLsb4 = target: CaLsb4
How it was run: as §1

CaMyo5 = target: CaMyo5
How it was run: as §1

CaNbp2 = target: CaNbp2
How it was run: as §1

CaRvs167 = target: CaRvs167
How it was run: as §1

CaRvs167-3 = target: CaRvs167-3
How it was run: as §1

CaSho1 = target: CaSho1
How it was run: as §1

CaSla1-D1-D2 = target: CaSla1-D1-D2
How it was run: as §1

CaSla1-D3 = target: CaSla1-D3
How it was run: as §1

ScAbp1 = target: ScAbp1
How it was run: as §1

ScBbc1 = target: ScBbc1
How it was run: as §1

ScBem1-D1 = target: ScBem1-D1
How it was run: as §1

ScBzz1-D1 = target: ScBzz1-D1
How it was run: as §1

ScBzz1-D2 = target: ScBzz1-D2
How it was run: as §1

ScCyk3 = target: ScCyk3
How it was run: as §1

ScFus1 = target: ScFus1
How it was run: as §1

ScHof1 = target: ScHof1
How it was run: as §1

ScHse1 = target: ScHse1
How it was run: as §1

ScLsb1 = target: ScLsb1
How it was run: as §1

ScLsb2 = target: ScLsb2
How it was run: as §1

ScLsb3 = target: ScLsb3
How it was run: as §1

ScLsb4 = target: ScLsb4
How it was run: as §1

ScMyo3 = target: ScMyo3
How it was run: as §1

ScMyo5 = target: ScMyo5
How it was run: as §1

ScNbp2 = target: ScNbp2
How it was run: as §1

ScPex13 = target: ScPex13
How it was run: as §1

ScRvs167 = target: ScRvs167
How it was run: as §1

ScSho1 = target: ScSho1
How it was run: as §1

ScSla1-D1-D2 = target: ScSla1-D1-D2
How it was run: as §1

ScSla1-D3 = target: ScSla1-D3
How it was run: as §1

SpAbp1-D1 = target: SpAbp1-D1
How it was run: as §1

SpBbc1 = target: SpBbc1
How it was run: as §1

SpBzz1-D1 = target: SpBzz1-D1
How it was run: as §1

NMLSRPRLAKLPSIR
SPOT peptide array binding signal intensity (SpBzz1-D2): 13
SPOT peptide array binding signal intensity (SpCyk3): 3
SPOT peptide array binding signal intensity (SpHof1): 100
SPOT peptide array binding signal intensity (SpHof1-2): 59.2
SPOT peptide array binding signal intensity (SpHof1-3): 1590
SPOT peptide array binding signal intensity (SpHse1): 2030
SPOT peptide array binding signal intensity (SpLsb1): 10.5
SPOT peptide array binding signal intensity (SpLsb4): 859
SPOT peptide array binding signal intensity (SpMyo1): 24.8
SPOT peptide array binding signal intensity (SpNbp2): 577
SPOT peptide array binding signal intensity (SpPex13): 74
SPOT peptide array binding signal intensity (SpRvs167): 32.2
SPOT peptide array binding signal intensity (SpSla1-D1-D2): 8
SPOT peptide array binding signal intensity (SpSla1-D3): 194

FSRRQSMDIPSKNRN
SPOT peptide array binding signal intensity (AgAbp1): 114
SPOT peptide array binding signal intensity (AgBbc1): 69.8
SPOT peptide array binding signal intensity (AgBem1-D1): 557
SPOT peptide array binding signal intensity (AgBzz1-D1): 33
SPOT peptide array binding signal intensity (AgBzz1-D2): 78.5
SPOT peptide array binding signal intensity (AgCyk3): 3
SPOT peptide array binding signal intensity (AgFus1): 248
SPOT peptide array binding signal intensity (AgHof1): 67.5
SPOT peptide array binding signal intensity (AgHse1): 550
SPOT peptide array binding signal intensity (AgLsb1): 15
SPOT peptide array binding signal intensity (AgLsb4): 24
SPOT peptide array binding signal intensity (AgMyo5): 16
SPOT peptide array binding signal intensity (AgNbp2): 660
SPOT peptide array binding signal intensity (AgRvs167): 4.17
SPOT peptide array binding signal intensity (AgSho1): 115
SPOT peptide array binding signal intensity (AgSla1-D1-D2): 54
SPOT peptide array binding signal intensity (AgSla1-D3): 11
SPOT peptide array binding signal intensity (CaAbp1-D1): 266
SPOT peptide array binding signal intensity (CaAbp1-D2): 313
SPOT peptide array binding signal intensity (CaBbc1): 384
SPOT peptide array binding signal intensity (CaBem1-D1): 686
SPOT peptide array binding signal intensity (CaBzz1-D1): 475
SPOT peptide array binding signal intensity (CaBzz1-D2): 308
SPOT peptide array binding signal intensity (CaCyk3): 25
SPOT peptide array binding signal intensity (CaFus1): 602
SPOT peptide array binding signal intensity (CaHof1): 0.5
SPOT peptide array binding signal intensity (CaHse1): 225
SPOT peptide array binding signal intensity (CaLsb1): 4
SPOT peptide array binding signal intensity (CaLsb4): 412
SPOT peptide array binding signal intensity (CaMyo5): 47.8

YVRRRPRVRLEPLLS
SPOT peptide array binding signal intensity (AgAbp1): 116
SPOT peptide array binding signal intensity (AgBbc1): 30.5
SPOT peptide array binding signal intensity (AgBem1-D1): 62.5
SPOT peptide array binding signal intensity (AgBzz1-D1): 152
SPOT peptide array binding signal intensity (AgBzz1-D2): 91.5
SPOT peptide array binding signal intensity (AgCyk3): 6.5
SPOT peptide array binding signal intensity (AgFus1): 928
SPOT peptide array binding signal intensity (AgHof1): 35
SPOT peptide array binding signal intensity (AgHse1): 936
SPOT peptide array binding signal intensity (AgLsb1): 17.2
SPOT peptide array binding signal intensity (AgLsb4): 138
SPOT peptide array binding signal intensity (AgMyo5): 6
SPOT peptide array binding signal intensity (AgNbp2): 424
SPOT peptide array binding signal intensity (AgRvs167): 14.1
SPOT peptide array binding signal intensity (AgSho1): 263
SPOT peptide array binding signal intensity (AgSla1-D1-D2): 258
SPOT peptide array binding signal intensity (AgSla1-D3): 15.8
SPOT peptide array binding signal intensity (CaAbp1-D1): 603
SPOT peptide array binding signal intensity (CaAbp1-D2): 652
SPOT peptide array binding signal intensity (CaBbc1): 150
SPOT peptide array binding signal intensity (CaBem1-D1): 81.5
SPOT peptide array binding signal intensity (CaBzz1-D1): 184
SPOT peptide array binding signal intensity (CaBzz1-D2): 108
SPOT peptide array binding signal intensity (CaCyk3): 45.5
SPOT peptide array binding signal intensity (CaFus1): 589
SPOT peptide array binding signal intensity (CaHof1): 0.75
SPOT peptide array binding signal intensity (CaHse1): 107
SPOT peptide array binding signal intensity (CaLsb1): 0.75
SPOT peptide array binding signal intensity (CaLsb4): 164
SPOT peptide array binding signal intensity (CaMyo5): 8.25
SPOT peptide array binding signal intensity (CaNbp2): 887
SPOT peptide array binding signal intensity (CaRvs167): 23.8
SPOT peptide array binding signal intensity (CaRvs167-3): 82.6
SPOT peptide array binding signal intensity (CaSho1): 898
SPOT peptide array binding signal intensity (CaSla1-D1-D2): 114
SPOT peptide array binding signal intensity (CaSla1-D3): 5.25
SPOT peptide array binding signal intensity (ScAbp1): 128
SPOT peptide array binding signal intensity (ScBbc1): 24.8
SPOT peptide array binding signal intensity (ScBem1-D1): 46.5
SPOT peptide array binding signal intensity (ScBzz1-D1): 58.5
SPOT peptide array binding signal intensity (ScBzz1-D2): 117
SPOT peptide array binding signal intensity (ScCyk3): 79.5
SPOT peptide array binding signal intensity (ScFus1): 706
SPOT peptide array binding signal intensity (ScHof1): 0.5
SPOT peptide array binding signal intensity (ScHse1): 2260
SPOT peptide array binding signal intensity (ScLsb1): 22.5
SPOT peptide array binding signal intensity (ScLsb2): 8
SPOT peptide array binding signal intensity (ScLsb3): 558
SPOT peptide array binding signal intensity (ScLsb4): 29.5
SPOT peptide array binding signal intensity (ScMyo3): 6.25
SPOT peptide array binding signal intensity (ScMyo5): 3
SPOT peptide array binding signal intensity (ScNbp2): 548
SPOT peptide array binding signal intensity (ScPex13): 18.2
SPOT peptide array binding signal intensity (ScRvs167): 30.8
SPOT peptide array binding signal intensity (ScSho1): 1070
SPOT peptide array binding signal intensity (ScSla1-D1-D2): 309
SPOT peptide array binding signal intensity (ScSla1-D3): 29.9
SPOT peptide array binding signal intensity (SpAbp1-D1): 252
SPOT peptide array binding signal intensity (SpBbc1): 23.2
SPOT peptide array binding signal intensity (SpBzz1-D1): 125
SPOT peptide array binding signal intensity (SpBzz1-D2): 4.62
SPOT peptide array binding signal intensity (SpCyk3): 2
SPOT peptide array binding signal intensity (SpHof1): 97.6
SPOT peptide array binding signal intensity (SpHof1-2): 29.5
SPOT peptide array binding signal intensity (SpHof1-3): 256
SPOT peptide array binding signal intensity (SpHse1): 834
SPOT peptide array binding signal intensity (SpLsb1): 7.88
SPOT peptide array binding signal intensity (SpLsb4): 254
SPOT peptide array binding signal intensity (SpMyo1): 5.25
SPOT peptide array binding signal intensity (SpNbp2): 673
SPOT peptide array binding signal intensity (SpPex13): 61.8
SPOT peptide array binding signal intensity (SpRvs167): 23
SPOT peptide array binding signal intensity (SpSla1-D1-D2): 9
SPOT peptide array binding signal intensity (SpSla1-D3): 87
